The text below walks through data of PubChem BioAssay.

Activity calls are given as the source filed them.

Test [1] is described as follows: small molecules captured by biotinylated probe aFSTL3 – biochemical, small-molecule microarray, fluorescence 635/667, stem cell growth factor project, primary screen (AID 1064).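 Note: measures binding of the biotinylated anti-FSTL3 antibody to printed compounds.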 The conditions noted are these: higher = more signal.
The nature of test [2]: binders from COS7 lysate, DM2A8 probe, primary screen, torsin A project, cell lysate, small-molecule microarray, fluorescence 635/667 (AID 1065). Conditions: higher = more signal, COS7 lysate expressing mutant human TOR1A.
The nature of test [3]: small molecules captured by biotinylated probe aFGF2 – biochemical, small-molecule microarray, fluorescence 635/667, stem cell growth factor project, primary screen (AID 1067).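 Note: measures binding of biotinylated aFGF2 protein to printed compounds on slides; z-score merges feature fluorescence and signal-to-noise across triplicate slides.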 The conditions noted are these: higher = more signal.
The nature of test [4]: small molecules captured by biotinylated probe aFGF10 – biochemical, small-molecule microarray, fluorescence 635/667, stem cell growth factor project, primary screen (AID 1071).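 Note: score merges 667 nm spot intensity and signal to noise from triplicate slides.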 Conditions: higher = more signal.
The target in test [5] is Neurogenic locus notch homolog protein 2 (Homo sapiens) (UniProt Q04721). The test can be described thus: small molecules binding Notch2 protein – biochemical, small-molecule microarray, 635 nm fluorescence, stem cell growth factors, primary screen (AID 1073). The conditions noted are these: higher = more signal.
In test [6] the target is Pro-neuregulin-1, membrane-bound isoform (Homo sapiens) (UniProt Q02297). Briefly: small molecules binding neuregulin-1 protein – biochemical, small-molecule microarray, fluorescence 635/667, psychiatric disease protein project, primary screen (AID 1075).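 Note: score combines 667 nm spot fluorescence with signal to noise.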 Conditions: NRG1 binding, 635 nm fluorescence, higher = more signal.
In test [7] the test system is Neuregulin-1 EGF-like domain. Briefly: small molecules binding NRG1 EGF domain – biochemical, small-molecule microarray, 635 nm fluorescence, primary screen (AID 1081).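 Note: binding of the protein to compounds printed on small-molecule microarray slides.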 Conditions: higher = more signal.
Test [8] can be described thus: FRG1 expression reporter modulators in myotubes – cell-based, C2C12 myotubes, firefly/Renilla luciferase, luminescence, FRG1 inhibition for FSHD, primary screen (AID 1084). Conditions: FRG1 promoter luciferase, higher = more signal, called active from +8 up or from −8 down.
Test [9] is described as follows: small molecules captured by biotinylated probe aFST – biochemical, small-molecule microarray, fluorescence 635/667, stem cell growth factor project, primary screen (AID 1086).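 Note: score merges 667 nm fluorescence with signal-to-noise of each printed compound spot.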 The conditions noted are these: higher = more signal.
Test [10] is described as follows: binders of probe aHhip on microarray, primary screen, stem cell growth factor project, biochemical, small-molecule microarray, fluorescence 635/667 (AID 1087).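 Note: score merges spot fluorescence at 667nm with spot signal to noise ratio.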 Conditions: higher = more signal.

Sequence of Pro-neuregulin-1, membrane-bound isoform (Homo sapiens) (Q02297 whole entry, looked up, the tested form may be a part, canonical isoform): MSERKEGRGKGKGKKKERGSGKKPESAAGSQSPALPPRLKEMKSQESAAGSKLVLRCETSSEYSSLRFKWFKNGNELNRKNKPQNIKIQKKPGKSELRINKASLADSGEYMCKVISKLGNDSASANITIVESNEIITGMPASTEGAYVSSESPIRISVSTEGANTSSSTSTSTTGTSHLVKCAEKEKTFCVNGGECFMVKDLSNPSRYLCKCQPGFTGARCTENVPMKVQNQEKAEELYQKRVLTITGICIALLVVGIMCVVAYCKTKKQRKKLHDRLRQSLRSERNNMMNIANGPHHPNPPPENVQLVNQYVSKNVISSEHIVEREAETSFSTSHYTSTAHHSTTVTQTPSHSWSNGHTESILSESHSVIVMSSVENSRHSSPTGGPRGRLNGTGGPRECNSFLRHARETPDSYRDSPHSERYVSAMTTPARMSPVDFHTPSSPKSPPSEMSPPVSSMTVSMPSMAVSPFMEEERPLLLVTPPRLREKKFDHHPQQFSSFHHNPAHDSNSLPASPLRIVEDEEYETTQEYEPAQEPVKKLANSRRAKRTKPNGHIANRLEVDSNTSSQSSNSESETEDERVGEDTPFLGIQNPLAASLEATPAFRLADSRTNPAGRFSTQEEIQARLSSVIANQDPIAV
Sequence of Neurogenic locus notch homolog protein 2 (Homo sapiens) (Q04721 whole entry, looked up, canonical isoform): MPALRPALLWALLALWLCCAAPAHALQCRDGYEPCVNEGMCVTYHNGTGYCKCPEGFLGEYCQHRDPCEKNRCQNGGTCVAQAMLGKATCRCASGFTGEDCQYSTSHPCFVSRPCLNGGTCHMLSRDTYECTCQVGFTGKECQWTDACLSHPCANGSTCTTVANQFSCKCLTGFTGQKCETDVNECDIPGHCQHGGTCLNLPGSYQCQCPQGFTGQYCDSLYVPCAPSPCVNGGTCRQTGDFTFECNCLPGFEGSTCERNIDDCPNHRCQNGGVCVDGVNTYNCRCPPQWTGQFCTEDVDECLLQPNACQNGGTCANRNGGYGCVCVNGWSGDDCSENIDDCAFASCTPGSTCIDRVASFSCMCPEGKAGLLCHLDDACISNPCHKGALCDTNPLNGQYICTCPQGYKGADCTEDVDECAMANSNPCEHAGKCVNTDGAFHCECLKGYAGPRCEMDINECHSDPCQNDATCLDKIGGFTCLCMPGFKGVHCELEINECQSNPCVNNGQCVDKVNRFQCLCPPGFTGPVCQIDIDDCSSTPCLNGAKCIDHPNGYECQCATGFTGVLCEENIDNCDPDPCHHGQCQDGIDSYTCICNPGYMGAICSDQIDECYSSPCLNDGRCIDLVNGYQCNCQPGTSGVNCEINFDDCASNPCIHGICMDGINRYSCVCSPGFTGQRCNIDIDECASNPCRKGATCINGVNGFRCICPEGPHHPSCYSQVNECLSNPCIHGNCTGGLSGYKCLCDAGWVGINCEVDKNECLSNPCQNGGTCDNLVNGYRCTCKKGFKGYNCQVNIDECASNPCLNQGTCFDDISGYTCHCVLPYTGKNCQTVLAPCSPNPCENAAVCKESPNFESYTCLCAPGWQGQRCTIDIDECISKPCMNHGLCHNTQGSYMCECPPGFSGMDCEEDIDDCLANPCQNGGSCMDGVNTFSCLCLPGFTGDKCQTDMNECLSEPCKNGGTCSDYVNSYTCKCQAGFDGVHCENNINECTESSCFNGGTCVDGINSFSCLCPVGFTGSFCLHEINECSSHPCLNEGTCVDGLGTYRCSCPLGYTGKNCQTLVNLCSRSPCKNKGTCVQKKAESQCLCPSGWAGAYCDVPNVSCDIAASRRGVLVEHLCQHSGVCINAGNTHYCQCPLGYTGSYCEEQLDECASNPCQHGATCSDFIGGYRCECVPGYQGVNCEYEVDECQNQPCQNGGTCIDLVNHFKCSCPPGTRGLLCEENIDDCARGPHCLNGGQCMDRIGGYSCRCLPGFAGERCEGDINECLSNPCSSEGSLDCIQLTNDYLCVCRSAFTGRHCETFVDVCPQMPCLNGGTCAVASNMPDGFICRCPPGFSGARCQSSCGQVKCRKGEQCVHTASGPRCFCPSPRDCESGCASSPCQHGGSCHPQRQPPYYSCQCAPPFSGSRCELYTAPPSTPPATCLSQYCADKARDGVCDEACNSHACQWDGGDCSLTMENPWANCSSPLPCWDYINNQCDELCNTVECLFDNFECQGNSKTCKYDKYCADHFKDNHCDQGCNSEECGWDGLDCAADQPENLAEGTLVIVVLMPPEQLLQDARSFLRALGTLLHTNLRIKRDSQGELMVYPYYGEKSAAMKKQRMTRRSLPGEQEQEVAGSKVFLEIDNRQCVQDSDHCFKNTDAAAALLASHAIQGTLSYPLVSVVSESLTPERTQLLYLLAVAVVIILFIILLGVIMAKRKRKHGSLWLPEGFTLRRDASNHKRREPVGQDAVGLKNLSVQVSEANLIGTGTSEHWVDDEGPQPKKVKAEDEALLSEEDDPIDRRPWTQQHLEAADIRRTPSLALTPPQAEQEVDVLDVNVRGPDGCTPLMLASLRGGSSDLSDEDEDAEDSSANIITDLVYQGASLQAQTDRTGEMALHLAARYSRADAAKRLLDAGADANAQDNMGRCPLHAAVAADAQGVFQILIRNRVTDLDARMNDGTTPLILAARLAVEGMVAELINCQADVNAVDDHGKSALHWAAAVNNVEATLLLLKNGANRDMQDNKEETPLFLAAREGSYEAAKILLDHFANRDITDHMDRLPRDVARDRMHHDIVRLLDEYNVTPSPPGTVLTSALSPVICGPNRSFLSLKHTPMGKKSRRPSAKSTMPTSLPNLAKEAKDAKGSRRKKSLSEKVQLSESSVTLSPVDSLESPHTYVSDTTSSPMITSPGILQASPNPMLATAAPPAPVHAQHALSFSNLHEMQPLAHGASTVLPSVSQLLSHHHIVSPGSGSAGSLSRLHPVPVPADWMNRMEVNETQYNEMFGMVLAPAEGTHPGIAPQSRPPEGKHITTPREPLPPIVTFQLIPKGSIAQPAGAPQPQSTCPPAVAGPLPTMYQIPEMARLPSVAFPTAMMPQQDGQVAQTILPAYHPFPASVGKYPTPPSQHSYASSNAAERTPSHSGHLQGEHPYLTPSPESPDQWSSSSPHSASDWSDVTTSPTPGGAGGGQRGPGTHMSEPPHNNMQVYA

As for `C#CCCCON=C1[C@H]2CCn3c(=O)n(C)c(=O)n3[C@H]2[C@H](O)[C@@H]2O[C@H]12`, the composite z-score in [1] is -0.454; in test [2] it was 0.588; in [3], 0.0624; in test [4] it was 0.382; in [5], 1.05; in test [6], -0.0714. Moreover, the values for the composite z-score in test [7], in test [9] and in test [10] were 0.58, 0.159 and 0.535, respectively. Moreover, in test [8], the z-score was 0.678 (inactive).

On to `CC(C)=CCCC(C)=CCON=C1C[C@@H](O)[C@@H](O)[C@@H]2[C@@H]3C(=O)N(c4ccc(F)cc4F)C(=O)[C@@H]3CC[C@H]12`, for which the composite z-score in test [1] is -0.292; in test [2], 0.611; in [3], -0.174; in test [4] it was 0.03; in [5], 1; in test [6], 1.06. Moreover, the composite z-score in test [7] was determined as 0.849; in test [9] it was 0.573; in test [10], 0.0976. The z-score in [8] is -0.389 (inactive).

In the case of `CON=C(C)CCC(=O)OC[C@H]1O[C@H](c2ccccc2)C=C[C@@H]1Oc1ccc(OC)cc1`, the composite z-score in test [1] was -0.0269; in [2], 0.0837; in [3], -0.0504; in test [4], 0.111; in [5], -0.272; in test [6] it was -0.351. In addition, the composite z-score in test [7] is -0.0622; in [9] it was 0.308; in test [10], -0.131. In addition, in test [8], the z-score was 1.89 (inactive).

Take `CCOC(=O)NN=C1C[C@@H](O)[C@@H](O)[C@@H]2[C@@H]3C(=O)N([C@@H](C)c4ccccc4)C(=O)[C@@H]3CC[C@@H]12`: the composite z-score was -0.291 in test [1]; 2.08 in [2]; -0.0934 in test [3]; 0.393 in test [4]; 0.601 in test [5]; -0.133 in [6]. The values for the composite z-score in test [7], in test [9] and in test [10] were 0.11, 0.517 and -0.0994, respectively. Moreover, the z-score in [8] was 0.696 (inactive).

With `COc1cccc([C@H]2Oc3ccc(OC)cc3C(=NO[C@@H](C)c3cn([C@H](CO)Cc4ccccc4)nn3)[C@@H]2O)c1`, the composite z-score in test [1] was -0.234; in test [2] it was -0.346; in test [3] it was -0.133; in [4], 0.226; in [5], -0.188; in test [6], 0.428. In addition, the composite z-score in test [7] was -0.123; in test [9], 0.105; in test [10] it was -0.134. Besides, the z-score in test [8] was 0.213 (inactive).

Regarding `CCCNC(=O)OC[C@H]1O[C@H](CCON=C(C)CCC(=O)OC[C@H]2O[C@H](c3ccccc3)C=C[C@@H]2Oc2ccc(OC)cc2)C=C[C@@H]1Oc1ccc(OC)cc1`, the composite z-score in [1] is -0.302; in test [2] it was 0.21; in [3], -0.127; in [4] it was -0.178; in test [5] it was -0.843; in test [6], -0.311. The composite z-score is -0.731 in [7], 0.0494 in test [9] and -0.0618 in test [10]. The z-score in [8] is 0.862 (inactive).

`CC(C)=CCCC(C)=CCON=C1C[C@@H](O)[C@@H](O)[C@@H]2[C@@H]3C(=O)N(C(C)(C)C)C(=O)[C@@H]3CC[C@@H]12`: the composite z-score in test [1] is 0.0454; in test [2] it was 0.113; in test [3], -0.0473; in test [4], 0.257; in test [5] it was 0.0729; in test [6], -0.0925. Moreover, the composite z-score is 0.184 in test [7], 0.13 in [9] and -0.191 in test [10]. Also, the z-score in test [8] is -0.519 (inactive).

As to `CON=C[C@@H](C)[C@H](OCc1ccccc1)C(C)C`, the composite z-score was 0.797 in test [1]; 0.0789 in test [2]; -0.138 in test [3]; -0.0499 in test [4]; -0.12 in test [5]; -0.575 in test [6]. Besides, the composite z-score in test [7] is -0.502; in [9] it was -0.0062; in [10], 0.0373. In addition, the z-score in [8] was 0.538 (inactive).

Regarding `CO[C@H]1COC(=O)CC=C[C@@H](C)[C@H](NS(=O)(=O)c2ccc(C)cc2)COC(=O)CCC[C@@H]1C`, the composite z-score in [1] is -0.366; in [2], 0.906; in [3], -0.154; in test [4], 0.21; in test [5] it was 0.18; in [6] it was -0.25. Besides, the composite z-score was 0.185 in test [7], -0.225 in test [9] and -0.635 in test [10]. Moreover, the z-score in test [8] is 0.408 (inactive).

In the case of `CC(CCN1CCCCc2nc(C)c(C)cc21)=NO[C@@H](C)c1cn([C@H](CO)Cc2ccccc2)nn1`, the composite z-score is 1.22 in [1]; 1.06 in [2]; -0.177 in [3]; 0.171 in test [4]; 0.174 in test [5]; 0.605 in test [6]. The composite z-score worked out at 0.695 in test [7], 0.163 in test [9] and 0.347 in [10]. In addition, the z-score in test [8] is 1.19 (inactive).

Consider `O=C1[C@H]2[C@H]3[C@H](O)[C@H](O)CC(=NOCc4ccccc4)[C@H]3CC[C@H]2C(=O)N1Cc1ccc2c(c1)OCO2`, for which the composite z-score in test [1] is -0.537; in test [2], 0.239; in test [3], -0.172; in test [4] it was 0.315; in test [5], 0.306; in test [6] it was 0.273. Also, the figures for the composite z-score in test [7], in test [9] and in test [10] were 0.278, 0.0418 and -0.0003, respectively. For the same compound, in [8], the z-score is 0.0017 (inactive).

Consider `COc1ccc(COC(=O)NN=C2C[C@@H](O)[C@@H](O)[C@@H]3[C@@H]4C(=O)N(c5ccc(F)cc5F)C(=O)[C@@H]4CC[C@H]23)cc1`, for which the composite z-score in [1] is 1.64; in test [2], -0.398; in test [3] it was -0.128; in test [4] it was -0.088; in test [5], -0.412; in [6] it was 0.461. The composite z-score in test [7] is 0.179; in test [9], 1.28; in test [10] it was -0.0645. Moreover, in [8], the z-score was 0.398 (inactive).

With `CC(C)CON=C1C[C@@H](O)[C@@H](O)[C@@H]2[C@@H]3C(=O)N(C(C)(C)C)C(=O)[C@@H]3CC[C@H]12`, the composite z-score in [1] is 1.33; in [2] it was 0.275; in [3] it was -0.133; in [4], -0.136; in test [5], -0.681; in test [6] it was 0.414. Also, the composite z-score in [7] was -0.099; in [9] it was -0.142; in test [10] it was -0.21. Also, the z-score in [8] is -0.392 (inactive).

Turning to `COC(=O)CC=C[C@@H](C)[C@@H](C=NO[C@@H](C)c1cn([C@H](CO)Cc2ccccc2)nn1)NS(=O)(=O)c1ccc(C)cc1`, the composite z-score in [1] is -0.315; in test [2], 0.712; in [3], -0.161; in [4], 0.166; in test [5] it was 0.0829; in [6], -0.0443. The composite z-score is 0.75 in test [7], 0.279 in [9] and 0.251 in [10]. The z-score in test [8] was -1.1 (inactive).

For the compound `COC(=O)[C@H](C)NC(=O)CCC1CC(OC(=O)NCCc2ccc(F)cc2)CC2(CCCC(COC(=O)NCCC(C)C)O2)O1` (stereo not given in full), the composite z-score is -0.279 in [1]; -0.0132 in test [2]; -0.0407 in [3]; 1.11 in test [4]; 0.824 in test [5]; 1.26 in test [6]. Further, the composite z-score was 0.888 in test [7], 0.281 in [9] and -0.13 in test [10]. Besides, the z-score in test [8] was 0.033 (inactive).

Turning to `CC(=O)Nc1ccc([C@@H]2N[C@H](C(=O)O)CC[C@H]2C)cc1`, the composite z-score in [1] is -0.508; in test [2], 0.301; in test [3], -0.135; in test [4] it was 0.426; in test [5], 0.785; in test [6], 0.0589. For the same compound, the results for the composite z-score in [7], in [9] and in [10] were 0.151, 0.296 and -0.0618, respectively. Further, the z-score in [8] was 0.564 (inactive).
